“And” between values parts separate entries of the source, which are not always exact repeats. Equal entries are not always repeated. Screen size: about 63,000 compounds; about 1,100 (1.7%) were called active. Rule as the data show it: active = cytotoxicity above about 50%; inactive = the rest. The list comes from a sample in which actives are over-represented; it also holds similar structures and randomly drawn compounds. Results with a measured potency or affinity are listed apart. The source holds several records for some structures; these can differ, active in one and inactive in another.

This experiment in a line: cytotoxicity in HPDE-C7 cells, cell-based, fluorescence, HTS (AID 430).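 Also: cells exposed to compound for 48 hours before viability readout; 0% = vehicle and 100% = reference cytotoxic drug.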 The settings on record: HPDE-C7 pancreatic duct cells viability, at 10 µM, stronger effect = higher value.
For the compound `CCCCc1nc(N2CCNCC2)c(C#N)c2c1CSC(C)(C)C2`, the cytotoxicity was 52.3% (active).
On to `Cc1nnc2ccc(N3CCN(C)CC3)nn12`, for which the cytotoxicity was -0.1% (inactive).
The same measure for `CCC(=NCc1ccc2c(c1)OCO2)c1c(O)n(C2CCCCC2)c(=O)[nH]c1=O`: 64.4% (active).
The same measure for `O=C(C(Cc1ccccc1)NS(=O)(=O)c1cccc2nsnc12)N1CCC2(CC1)OCCO2` (stereo not given): -4.1% (inactive); for `CCOc1ccccc1C1SCC(=O)Nc2c1c(=O)[nH]n2C(CC)CC` (stereo not given): -4% (inactive).
Turning to `CC(C)=CCC12CN3CCN(CC(C3)C1=O)C2`, the cytotoxicity was -7.6% (inactive).
Regarding `Cc1ccc(-c2nc(CS(=O)CC(=O)N3CCC4(CC3)OCCO4)c(C)o2)cc1` (stereo not given), the cytotoxicity was 1.6% (inactive).
Regarding `COc1ccc(C2SCC(=O)Nc3c2c(=O)[nH]n3C2CCCCC2)cc1` (stereo not given), the cytotoxicity is -0.7% (inactive).
Consider `O=C(c1cc(-c2cccnc2)nc2ccc(Cl)cc12)N1CCC2(CC1)OCCO2`, for which the cytotoxicity was 4.7% (inactive).
In the case of `Nc1c(C(=O)NCc2ccco2)c2nc3ccccc3nc2n1Cc1ccc(F)cc1` it was 80.9% (active); in that of `NCCc1c[nH]c2ccc(F)cc12`, -7.7% (inactive); in that of `CCOc1ccc(C2SCC(=O)Nc3c2c(=O)[nH]n3C2CCCCCC2)cc1` (stereo not given), -18.2% (inactive).
In the case of `c1ccc2c3c([nH]c2c1)CNCC3`, the cytotoxicity is -4.7% (inactive).
For `CNCC(O)c1cccc(OC(=O)c2ccccc2C)c1` (stereo not given), the cytotoxicity was -3.3% (inactive).
The same measure for `COc1ccc2[nH]cc(CCN(C)C)c2c1`: -6% (inactive); for `CCOC(=O)c1cc2c(cn1)[nH]c1ccccc12`: 30.4% (inactive).
Regarding `Nc1c(C(=O)NCCN2CCOCC2)c2nc3ccccc3nc2n1Cc1ccco1`, the cytotoxicity is 5.7% (inactive).
In the case of `O=c1c(C=NCCN2CCNCC2)c(O)n(C2CCCCC2)c(=O)n1C1CCCCC1` it was 62.8% (active).
In the case of `CCc1nc2ccccc2c(=O)n1-c1cccc(OC)c1` it was 18.7% (inactive); in that of `Cc1cccc(-c2nc3ccccc3c(=O)n2-n2cccc2)c1`, 19.1% (inactive); in that of `OCCNc1c2c(nc3ccccc13)CCCC2`, -2.4% (inactive).
The same measure for `CCCCCn1c(N)c(C(=O)NCCN2CCOCC2)c2nc3ccccc3nc21`: 10.6% (inactive); for `Cn1c2ccccc2c2c(C(=O)N3CCC4(CC3)OCCO4)cn(C3CCCCC3)c(=O)c21`: -1.3% (inactive).
For the compound `CC(=NCCCN1CCOCC1)c1c(O)[nH]c(=O)[nH]c1=O`, the cytotoxicity is 3.3% (inactive).
Take `O=C(Cn1ncc2ccccc21)N1CCC2(CC1)OCCO2`: the cytotoxicity was -19.4% (inactive).
In the case of `CCCCCCn1c(=O)c(C(=O)Nc2ccncc2)c(O)c2ccccc21` it was 37.2% (inactive); in that of `COc1ccc(Cn2c(N)c(C(=O)NCc3ccco3)c3nc4ccccc4nc32)cc1OC`, 2.8% (inactive); in that of `c1ccc2c(c1)[nH]c1cnccc12`, 72.4% (active).
The same measure for `CCCCN1C(=O)NC(=O)C2(Cc3c(nc4c(C)cccn4c3=O)N3CCc4ccccc4C32)C1=O` (stereo not given): 13.9% (inactive).
The same measure for `CNCC(O)c1ccc(O)cc1` (stereo not given): 50.6% (active); for `c1cc2n(c1)-c1c(ccc3c1OCO3)CNC2c1ccc2c(c1)OCO2` (stereo not given): 29.3% (inactive).
As to `CCCCCCn1c(=O)c(C(=O)Nc2c(C)n(C)n(-c3ccccc3)c2=O)c(O)c2ccccc21`, the cytotoxicity is 51.8% (active).
As for `CCc1nc(N2CCNCC2)c(C#N)c2c1CSC(C)(C)C2`, the cytotoxicity is 37.6% (inactive).
For `COc1ccc(C2NCc3ccc4c(c3-n3cccc32)OCO4)cc1O` (stereo not given), the cytotoxicity is 63.9% (active).
Regarding `COc1ccc(C(=O)C(C)(C)NO)cc1`, the cytotoxicity is -9.5% (inactive).
Take `O=c1[nH]c(=O)n(CCC2=CCCCC2)c(O)c1C=NCCCn1ccnc1`: the cytotoxicity was -30.8% (inactive).
The same measure for `COc1ccc(Cn2c(N)c(C(=O)NCc3ccco3)c3nc4ccccc4nc32)cc1`: 69.5% (active).
The same measure for `COc1cc(OC)cc(-n2nc(C(=O)N3CCC4(CC3)OCCO4)c3ccccc3c2=O)c1`: -1.5% (inactive); for `COc1ccc(CC2c3cc(OC)c(OC)cc3CCN2C)cc1OC` (stereo not given): 3.5% (inactive).
In the case of `CCCCn1c(=O)c(C(=O)Nc2cnccn2)c(O)c2ccccc21` it was 60.1% (active); in that of `CCn1nc(-c2cccs2)nc2c(=O)n(C)c(=O)nc1-2`, 114% (active); in that of `O=C(COc1ccccc1)N1CCN(C/C=C/c2ccccc2)CC1`, 1.6% (inactive).
As to `C=Cn1ccnc1P(=S)(c1ccn(C)c1)c1nccn1C=C`, the cytotoxicity is 7.8% (inactive).
In the case of `COc1ccc(CCNC(=O)c2c(N)n(CCN3CCOCC3)c3nc4ccccc4nc23)cc1` it was 62.9% (active); in that of `CSc1ccc(CNC2CN3CCC2CC3)cc1` (stereo not given), -5.8% (inactive).
In the case of `COc1ccc(C2SCC(=O)Nc3c2c(=O)[nH]n3C2CCCCCC2)cc1` (stereo not given) it was 90.9% (active); in that of `O=c1[nH]c(=O)n(CCc2ccc(F)cc2)c(O)c1C=NCCCn1ccnc1`, -19.6% (inactive).
For `CCCCn1c(O)c(C(CC)=NCc2ccc3c(c2)OCO3)c(=O)[nH]c1=O`, the cytotoxicity is 10% (inactive).
The same measure for `CC(=NCc1cccnc1)c1c(O)n(Cc2ccccc2)c(=O)[nH]c1=O`: -13.3% (inactive); for `CC1(C)C(C(=O)NCc2ccco2)C1(C)C`: -21.5% (inactive).
The same measure for `O=C1CN=C(c2ccccc2)c2oc3ccc(Br)cc3c2N1`: -10.4% (inactive); for `O=c1c2ccccc2nc(-c2cccs2)n1-c1cnccn1`: 2.1% (inactive).
In the case of `O=c1cccc2n1CC1CC2CN(Cc2ccc3c(c2)OCO3)C1` (stereo not given) it was -17.1% (inactive).
For the compound `O=c1[nH]c(=O)n(C2CCCCCC2)c(O)c1C=NCCCN1CCOCC1`, the cytotoxicity is 2.2% (inactive).
`CCCCn1c(=O)c(C(=O)Nc2nc3ccccc3[nH]2)c(O)c2ccccc21`: the cytotoxicity is 15.2% (inactive).
Regarding `CCCCn1c(=O)c(C(=O)Nc2ccccc2S(N)(=O)=O)c(O)c2ccccc21`, the cytotoxicity is -2.2% (inactive).
With `CCOC(=O)c1c(N)n(CCN2CCCCC2)c2nc3ccccc3nc12`, the cytotoxicity is 9.2% (inactive).
The same measure for `CCn1nc(-c2ccccc2)nc2c(=O)n(C)c(=O)nc1-2`: 119% (active).
The same measure for `O=C(Cc1ccccc1)OCCN1CCCCC1`: 0.7% (inactive).
In the case of `CN(C)CP(=O)(Nc1ccccc1)N(C)C` (stereo not given) it was -14.4% (inactive); in that of `CCCCn1c(N)c(C(=O)NCCN2CCOCC2)c2nc3ccccc3nc21`, 1.4% (inactive).
Turning to `O=C(CN1C(=O)CN=C(c2ccccc2Cl)c2cc(Cl)ccc21)NCc1ccco1`, the cytotoxicity was 2.5% (inactive).
As for `Cc1nc2ccccc2c(=O)n1-c1cccc(O)c1`, the cytotoxicity was 3.6% (inactive).
The same measure for `C=CCN1C(=O)C2(C(C(=O)OCC)=C(N)Oc3ccccc32)c2c1c1ccccc1oc2=O` (stereo not given): 5.2% (inactive); for `COc1ccc(C2NCc3ccc4c(c3-n3cccc32)OCO4)cc1OC` (stereo not given): -0.1% (inactive); for `CCCCCn1c(=O)c(C(=O)Nc2ccncc2)c(O)c2ccccc21`: 68.6% (active).
Consider `C=CCn1c(O)c(C(C)=NCc2cccnc2)c(=O)[nH]c1=O`, for which the cytotoxicity was 8.9% (inactive).
The same measure for `Cc1cc(NC(=O)COC(=O)c2c(C)nn(Cc3ccccc3Cl)c2Cl)no1`: 3.7% (inactive); for `Cc1cccc(N2CCc3c2nc2ccccc2c3N)c1`: 24.2% (inactive) and 50.1% (active).
With `O=C(Nc1ccncc1)c1c(O)c2ccccc2n(Cc2ccccc2)c1=O`, the cytotoxicity was -2.4% (inactive).
Take `Cn1c(O)c(/C=N/c2ccccn2)c(=O)n(C)c1=O`: the cytotoxicity is -18.2% (inactive).
The same measure for `O=C(c1ccc(CS(=O)(=O)c2ccccc2)o1)N1CCC2(CC1)OCCO2`: -2.7% (inactive).
Take `Cc1nc2c(c(C)nn2-c2ccccc2)c(C)c1CCC(=O)N1CCC2(CC1)OCCO2`: the cytotoxicity is -12.1% (inactive).
The same measure for `CCC(=Nc1ccccc1NC(C)=O)c1c(O)n(C)c(=O)n(C)c1=O`: 41.8% (inactive).
As to `CCCCc1nc2ccccc2c(=O)n1-c1ccc(O)cc1`, the cytotoxicity was -5.1% (inactive).
With `CC12CCCCC1N(O)CN2O` (stereo not given), the cytotoxicity was -2.3% (inactive).
The same measure for `NC(=O)C1(N2CCCCC2)CCN(Cc2ccccc2)CC1`: -8.8% (inactive); for `CCCCCn1c(=O)c(C(=O)NCc2ccncc2)c(O)c2ccccc21`: 60.6% (active); for `CCCCCCn1c(O)c(C=Nc2c(C)n(C)n(-c3ccccc3)c2=O)c(=O)[nH]c1=O`: 5.3% (inactive).
Take `COc1ccc2nc(NC(=O)CCc3nc(C4=CCN(C)CC4)no3)sc2c1`: the cytotoxicity was -12.4% (inactive).
In the case of `CCCCCn1c(=O)c(C(=O)NCc2ccccn2)c(O)c2ccccc21` it was 2.6% (inactive); in that of `C[C@@]1(CO)[C@H](O)CC[C@@]2(C)[C@H]1CC[C@H]1C[C@@H]3C[C@@]12CC[C@]3(O)CO`, 82.5% (active); in that of `CC(=O)C1=C(C)OC(N)=C(C(=O)OC(C)C)C12C(=O)Nc1ccccc12` (stereo not given), -8.9% (inactive).
As to `CC(CCc1ccccc1)NC(C)C(O)c1ccc(O)cc1` (stereo not given), the cytotoxicity was 8.9% (inactive).
The same measure for `Fc1ccc2c(c1)nnn2C1CCN(Cc2nnnn2C2CCCCC2)CC1`: -8% (inactive).
With `Cc1nc2ccc(Cl)cn2c1P(=S)(N1CCOCC1)N1CCOCC1`, the cytotoxicity is -4.2% (inactive).
For `COc1cccc(OC)c1C1=NCC(=O)Nc2c1oc1ccc(Br)cc21`, the cytotoxicity was 72.5% (active).
As to `NCCCP(=O)(O)CCc1ccccc1`, the cytotoxicity is -5.8% (inactive).
On to `CCC(=NCc1cccnc1)c1c(O)n(C2CCCCC2)c(=O)[nH]c1=O`, for which the cytotoxicity was -32.8% (inactive).
In the case of `COC(=O)c1cc2c(s1)=NC=NP=2(N1CCOCC1)N1CCOCC1` it was -14.1% (inactive); in that of `CCCCc1ccc2[nH]cc(CCN)c2c1`, 62.3% (active); in that of `N#Cc1ccc(N2CCNCC2)c(F)c1`, 8.7% (inactive).
The same measure for `CCCCNC(=O)c1c(N)n(CCCOC)c2nc3ccccc3nc12`: 24.4% (inactive); for `C=CCN1C(=O)CSc2ccc(C(=O)N3CCC4(CC3)OCCO4)cc21`: -17.9% (inactive); for `O=c1[nH]c(=O)n(Cc2ccccc2)c(O)c1C=NCCN1CCNCC1`: -11.2% (inactive).
For `Cc1cccc(OC(=O)N2CCOCC2)c1`, the cytotoxicity is -0.2% (inactive).
With `COCCOC(=O)c1c(N)n(Cc2ccc(OC)cc2)c2nc3ccccc3nc12`, the cytotoxicity is -32.4% (inactive).
For `COCCOC(=O)c1c(N)n(Cc2ccco2)c2nc3ccccc3nc12`, the cytotoxicity was 17.4% (inactive).
The same measure for `CCCCOc1ccc(CN2CCN(CCO)CC2)cc1`: 23.7% (inactive); for `O=C1NC(=O)C2(Cc3c(nc4ccccn4c3=O)N3CCCCCC32)C(=O)N1Cc1ccccc1` (stereo not given): 48.1% (inactive).
In the case of `CCCCCCn1c(N)c(C(=O)NCCN2CCOCC2)c2nc3ccccc3nc21`, the cytotoxicity was 72.1% (active).
The same measure for `O=C(O)C(O)(c1ccccc1)C1CCCC1` (stereo not given): 13.6% (inactive).
The same measure for `COc1ccc2c(c1)CC1(CN2C)C(=O)NC(=O)N(c2ccc(C)cc2)C1=O` (stereo not given): 5.9% (inactive); for `COc1cc(OC)c(OC)cc1CNC(C)C(O)c1ccccc1` (stereo not given): 2.2% (inactive).
For the compound `O=C(Nc1cccnc1)c1c(O)c2c(n(Cc3ccccc3)c1=O)CCCC2`, the cytotoxicity was 1% (inactive).

(Values after PubChem BioAssay AID430 (Sanford-Burnham Center for Chemical Genomics, 2006).)
